Compound activity as filed in PubChem.
rCAG binder – binders of r(CAG) RNA repeats, primary screen, biochemical, fluorescence; r(CAG) RNA repeat, TO-PRO-1 dye displacement fluorescence; inhibition, % at 3 µM; actives 1.3% (n = 370,000);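 active = inhibition above the plate cutoff, the mean of all test compounds on that plate plus 3 SD, cut at about 35% in these data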;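 note: 0% = DMSO alone and 100% = 100 µM mitoxantrone as full dye displacement; higher means more dye released from RNA so lower well fluorescence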
PHOSPHO1 inh – PubChem AID 1565; actives 1.1% (n = 290,000); recombinant PHOSPHO1, absorbance phosphatase assay; Phosphoethanolamine/phosphocholine phosphatase (Homo sapiens), Q8TCT1; inhibition, % at 13.3 µM; in the data active = inhibition above about 60%
Target sequence (Q8TCT1 whole entry, looked up): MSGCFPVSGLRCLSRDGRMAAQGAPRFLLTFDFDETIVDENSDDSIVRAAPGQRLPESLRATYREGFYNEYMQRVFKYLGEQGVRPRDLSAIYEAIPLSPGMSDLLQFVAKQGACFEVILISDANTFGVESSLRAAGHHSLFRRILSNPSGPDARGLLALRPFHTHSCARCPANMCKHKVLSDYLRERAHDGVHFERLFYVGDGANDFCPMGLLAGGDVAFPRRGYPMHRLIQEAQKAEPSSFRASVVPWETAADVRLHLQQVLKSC
ALR inh – inhibitors of human ALR sulfhydryl oxidase, primary screen, biochemical, H2O2 detection, HRP-luminol luminescence, single point; FAD-linked sulfhydryl oxidase ALR (Homo sapiens), P55789; purified ALR, DTT oxidation; inhibition, % (concentration not given with the values); actives 3.8% (n = 290,000); AID 485317, 2010;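 active = mean replicate inhibition above about 79%, with every replicate also reaching it, limit read from the data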
Target sequence (P55789 whole entry, looked up): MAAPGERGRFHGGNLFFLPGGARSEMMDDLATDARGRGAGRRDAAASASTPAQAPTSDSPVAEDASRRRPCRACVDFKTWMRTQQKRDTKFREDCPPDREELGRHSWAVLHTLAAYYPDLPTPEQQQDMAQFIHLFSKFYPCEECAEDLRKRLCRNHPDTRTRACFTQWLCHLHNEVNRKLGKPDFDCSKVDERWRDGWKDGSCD
aDG glyco act – activators of alpha-DG glycosylation, primary screen, uHTS, Pro5-aDG cells, AlphaScreen; actives 0.22% (n = 360,000); AID 624168, 2012; alpha-DG glycosylation AlphaScreen (IIH6); 0% Pro5, 100% B10-LARGE cell signal; activation, % at 10 µM;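 active = activation of at least 8% versus controls, or a plate z-score of at least 8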;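 note: Pro5 are CHO cells carrying HIG-tagged alpha-DG that lacks glycosylation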
APOBEC3A inh – APOBEC3A ssDNA deaminase inhibitors, primary screen, selectivity assay for APOBEC3G inhibitor project, biochemical, FAM/TAMRA oligo cleavage fluorescence. DNA dC->dU-editing enzyme APOBEC-3A (Homo sapiens), P31941. recombinant A3A, FAM/TAMRA ssDNA deamination fluorescence. inhibition, % at 20 µM. actives 0.41% (n = 330,000). AID 493011, 2011;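 active = at least 40% inhibition at 20 µM here, with at most 30% in a related deaminase screen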;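 note: plate controls were A3A with DMSO for no effect and wells lacking A3A enzyme for full effect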
A3G deaminase – APOBEC3G DNA deaminase inhibitors, primary screen, biochemical, fluorescence, single-stranded DNA substrate, uHTS; DNA dC->dU-editing enzyme APOBEC-3G (Homo sapiens), Q9HC16; recombinant A3G, ssDNA deamination FAM/TAMRA fluorescence; inhibition, % at 20 µM; actives 0.28% (n = 330,000); AID 493012, 2011;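 active = inhibition of at least 40% at 20 µM, with no more than 30% in the related APOBEC3A deaminase screen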;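 note: plate controls were DMSO wells with A3G for no effect and wells lacking A3G enzyme for full effect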
aDG glyco conf – alpha-DG glycosylation enhancers, retest, confirmation, single concentration, Pro5-aDG cells | actives 17% (n = 600) | activation, % at 10 µM (by protocol) | shares compounds with aDG glyco act | IIH6 AlphaLISA; scaled to LARGE-overexpressing B10 cells as 100% | AID 651671, 2012;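 active = activation of at least 7% in one or more replicates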;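 note: cells exposed to compound for two days before detection; 0% = DMSO-treated Pro5 cells and 100% = DMSO-treated B10-LARGE cells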
The depositor's hits bear a star. An excerpt weighted towards active compounds, which were near 5.4% of everything screened.

COC(=O)c1cccc(NC(=O)CN2C(=O)c3ccccc3C2=O)c1 was read as rCAG binder -1, PHOSPHO1 inh 44, ALR inh -10, aDG glyco act 1.3*, APOBEC3A inh 1, A3G deaminase -7 and aDG glyco conf 1.
Screening COc1cccc(N2CCN(CC(=O)NCc3ccccc3C)CC2)c1 returned rCAG binder 0.
`CCCCCCCCN1C(=O)N2Cc3cc(F)ccc3C2CS1(=O)=O` (configuration not stated) gave rCAG binder -1.
S=C1NCN(Cc2ccco2)CN1 was read as rCAG binder -1, PHOSPHO1 inh -1, ALR inh 0, aDG glyco act 0, APOBEC3A inh -5 and A3G deaminase -10.
Screening Cc1cccc(-c2cccc3c4c([nH]c23)[C@@H]2C[C@H](N(C)C(=O)NC3CCCCC3)[C@H]([C@H](C)O)C(=O)N2CC4)c1 returned rCAG binder 12.
Screening O=C(COc1ccccc1Br)NCCC1=CCCCC1 returned rCAG binder -2, ALR inh -4, aDG glyco act 3.6*, APOBEC3A inh -1, A3G deaminase -5 and aDG glyco conf -1.
O=C(CCCl)NC1CCCCN(Cc2ccc(OC(F)(F)F)cc2)C1=O (configuration not stated) was read as rCAG binder -3.
Screening Cc1cccc(/C=C2/Sc3ccc(C(=O)NCCN4CCCC4)cc3NC2=O)c1 returned rCAG binder 18, PHOSPHO1 inh -22, ALR inh 1, aDG glyco act 8.2*, APOBEC3A inh -1, A3G deaminase -4 and aDG glyco conf 7.8*.
`CC(=O)Oc1ccc(C(=O)O)c(OC(C)=O)c1` gave rCAG binder 0, PHOSPHO1 inh 32, ALR inh 3, aDG glyco act 0, APOBEC3A inh -2 and A3G deaminase -1.
CS(=O)(=O)Nc1cccc(NC(=O)C2Cc3c(-c4cccc(F)c4)ccnc3O2)c1 (configuration not stated) was read as rCAG binder 5 and aDG glyco act 0.
Screening Fc1cc(Cl)ccc1NC(=S)NCCN1CCOCC1 returned rCAG binder 0, PHOSPHO1 inh 20, aDG glyco act 5.3*, APOBEC3A inh -1, A3G deaminase -16 and aDG glyco conf -1.
O=C(CSc1nc2ccccc2[nH]1)N1c2ccccc2Sc2ccccc21 was read as rCAG binder 0, PHOSPHO1 inh -32, aDG glyco act 0, APOBEC3A inh -1 and A3G deaminase -9.
CCc1ccc(C2c3[nH]c4ccccc4c3CCN2C(=O)CN2CCN(CC)CC2)cc1 (configuration not stated) was read as rCAG binder -10, PHOSPHO1 inh 27, ALR inh 10, aDG glyco act 8.0*, APOBEC3A inh 2, A3G deaminase 0 and aDG glyco conf 13*.
`c1ccc(CCc2nn3c(Cn4nnc5ccccc54)nnc3s2)cc1` gave rCAG binder 3, PHOSPHO1 inh 37, ALR inh -16, aDG glyco act 0, APOBEC3A inh 4 and A3G deaminase 32.
CNc1nc(-c2c(C)n(C)c3ccc(OC)cc23)cs1 was read as rCAG binder 14, PHOSPHO1 inh 38, aDG glyco act 3.0*, APOBEC3A inh -2, A3G deaminase -2 and aDG glyco conf 4.
For COc1ccc(-n2c(-c3cc(-c4ccccc4)sc3N)n[nH]c2=S)cc1 the results were rCAG binder 22, PHOSPHO1 inh -154, ALR inh 2, aDG glyco act 0, APOBEC3A inh 2 and A3G deaminase -5.
For COC(=O)C1=C(C)N(C)C(=NCc2ccccc2)NC1CCc1ccccc1 (configuration not stated) the results were rCAG binder 9.
O=C(Nc1ccccc1)c1ccccc1OCc1ccc(F)cc1 was read as rCAG binder 1, PHOSPHO1 inh 15, ALR inh -10, aDG glyco act 3.8*, APOBEC3A inh -4, A3G deaminase -1 and aDG glyco conf -1.
Screening O=C(NC1CCC1)c1ccc(C#Cc2cccc(F)c2)cn1 returned rCAG binder -1.
For COc1ccc(CCNc2ncnc3c2oc2ccccc23)cc1OC the results were rCAG binder -4, PHOSPHO1 inh 2, aDG glyco act 7.4*, APOBEC3A inh 2, A3G deaminase -3 and aDG glyco conf 1.
`COc1cc(OC)cc(C(=O)Nc2cccc(N3CCCC3)c2)c1` gave rCAG binder 13, PHOSPHO1 inh -16, ALR inh -1, aDG glyco act 3.7*, APOBEC3A inh -11, A3G deaminase -4 and aDG glyco conf 2.
For O=C(CNC(=O)c1ccccc1Cl)N/N=C/c1ccc([N+](=O)[O-])s1 the results were rCAG binder 5, PHOSPHO1 inh -20, ALR inh -40, aDG glyco act 12*, APOBEC3A inh -5, A3G deaminase -9 and aDG glyco conf 6.5*.
For CC1(C)CC(=O)C2=C(C1)NC(SCC(=O)Nc1ccccc1)=C(C#N)C2c1ccco1 (configuration not stated) the results were rCAG binder 5, PHOSPHO1 inh 2, ALR inh 72, aDG glyco act 1, APOBEC3A inh -2 and A3G deaminase -5.
For COCc1cc(N2CCN(C(=O)OC(C)(C)C)C[C@H]2C)ccc1N1CC[C@@H](O)C1 the results were rCAG binder 11.
For CCN1CCc2c(sc(NC(=O)c3ccc(S(=O)(=O)N4CC(C)OC(C)C4)cc3)c2C(N)=O)C1 (configuration not stated) the results were rCAG binder 4, PHOSPHO1 inh 43, ALR inh 15, aDG glyco act 17*, APOBEC3A inh -7, A3G deaminase -7 and aDG glyco conf 3.
